# According to PubChem BioAssay (EPA / NIEHS):
# Calls of active or inactive are those of the source. The calls were made as follows: active = hit-call score of the fitted dose curve at least 0.9, where 1 is the maximum; inactive = score below 0.9.
# Assay: ATG_TA_CIS: Attagene CIS-FACTORIAL HepG2 Assay for human TA Basal Promoter (AID 2282964)
# Details: HepG2 Attagene CIS-factorial TA basal promoter reporter; actives raise or lower the signal
# Experimental: ATG_CIS is a cell-based, multiplexed-readout assay that uses HepG2, a human liver cell line, with measurements taken at 24 hours after chemical dosing in a 24-well plate.ATG_TA_CIS is one of 52 assay component(s) measured or calculated from the ATG_CIS assay. It is designed to make measurements of mRNA induction, a form of inducible reporter, as detected with fluorescence intensity signals by Reverse transcription polymerase chain reaction (RT-PCR) and Capillary electrophoresis technology.Data from the assay component ATG_TA_CIS was analyzed into 1 assay endpoint. This assay endpoint, ATG_TA_CIS, was analyzed with bidirectional fitting relative to DMSO as the negative control and baseline of activity. Using a type of inducible reporter, measures of mRNA for gain or loss-of-signal activity can be used to understand the background control at the transcription factor-level as they relate to the gene . Furthermore, this assay endpoint can be referred to as a secondary readout, because this assay has produced multiple assay endpoints where this one serves a background control function. To generalize the intended target to other relatable targets, this assay endpoint is annotated to the background measurement intended target family, where the subfamily is internal marker.
# Human liver HepG2 cells are transiently transfected with multiple reporter transcription units (MRTUs) in 6-well plates using FuGene 6 reagent (Roche; 3 ml FuGene/1 mg DNA). The MRTU constructs are regulated by a cis-regulating element (promoter). […] A major difference between the CIS and TRANS system is that in CIS activities of endogenous TFs are measured, whereas the TRANS assay evaluates changes in activities of exogenous, chimeric NR-Gal4 proteins. […] At the end of 24 hour incubation, total RNA was isolated using TriZol reagent (Invitrogen). The isolated RNA is then reverse-transcribed using oligo(dT) primer and Mo-MLV reverse transcriptase (Invitrogen) with DNAse I (Ambion) treatment for 30 min. The one-tenth of the produced cDNA was amplified by PCR using Taq DNA polymerase (Invitrogen) and two reporter sequence-specific primers. The PCR products were fluorescently labeled by primer extension with 6-arboxyfluorescein (6-FAM) 5'-labeled reporter sequence-specific primer (2 min at 95 C, 20 s at 68 C and 10 min at 72 C) and these products were digested with 5U of HpaI (New England Biolabs) for 2h at 37 C. The fragments were purified using Qiaquick PCR columns (Qiagen), analyzed on an ABI 3130xL genetic analyzer (Applied Biosystems) with peak positions identified by using a set of X-rhodamine (ROX)-labeled MapMarker1000 molecular weight standards (BioVentures). The raw capillary electrophoresis data was processed using Attagraph software (Attagene).
Compound,outcome,AC50
CC=CC=CCOC(=O)C(C)C,inactive,–
CC1(C)C2=CCCC(C)(C)[C@]23CC[C@H]1C3,inactive,–
CC/C=C\CC/C=C/CO,inactive,–
CCCCCCCC(=O)OCC(O)CO (stereo not given),inactive,–
CC1CC(O)CC(C)(C)C1 (stereo not given),inactive,–
CCCCCc1ccco1,inactive,–
O=Cc1ccccc1S(=O)(=O)O,inactive,–
O=C1NC2NC(=O)NC2N1 (stereo not given),inactive,–
CC(=O)CC(=O)Nc1ccc(C)cc1C,inactive,–
O=C1c2ccccc2C(=O)c2c(O)ccc(O)c21,inactive,–
COc1ccccc1[N+](=O)[O-],inactive,–
CCOC(=O)COC(=O)c1cc(Oc2ccc(C(F)(F)F)cc2Cl)ccc1[N+](=O)[O-],inactive,–
BrCc1cccc(Oc2ccccc2)c1,inactive,–
CC1(C)CCC[C@]2(C)[C@H]3CCO[C@]3(C)CC[C@@H]12,inactive,–
CCCCC1CCC(O)CC1 (stereo not given),inactive,–
CC1(C)O[C@@H]2[C@@H](CO[C@@]3(COS(N)(=O)=O)OC(C)(C)O[C@@H]23)O1,inactive,–
CCCCCC(C)=O,inactive,–
CCOc1ccc(NC(=O)CC(C)O)cc1 (stereo not given),inactive,–
CC(C=O)Cc1ccc(C(C)(C)C)cc1 (stereo not given),inactive,–
CC(C)c1ccccc1O,inactive,–

Compound,outcome,AC50
Oc1ccc2cc(SSc3ccc4cc(O)ccc4c3)ccc2c1,–,26.6 µM (active)
O=C1OC(=O)c2c(Br)c(Br)c(Br)c(Br)c21,inactive,–
CCCCCCCCC=CCCCCCCCC1=NCCN1CCO,inactive,–
COc1ccc(N=Nc2cc(C)c(N=Nc3ccc(S(=O)(=O)O)cc3)cc2OC)cc1,inactive,–
COc1ccc(COC(C)=O)cc1,inactive,–
CC=Cc1ccc(OC)c(OC)c1,inactive,–
CCCCCCOC(=O)CCC,inactive,–
NCCNc1cccc2ccccc12,inactive,–
CC1(C)C(=O)N(Cl)C(=O)N1Br,inactive,–
C=C(C)[C@H]1CC=C(C)C(=O)C1,inactive,–
O=C(Nc1ccc2c(O)c(N=Nc3ccc(N=Nc4ccc(S(=O)(=O)O)cc4)cc3)c(S(=O)(=O)O)cc2c1)c1ccccc1,inactive,–
Cc1ncc[nH]1,inactive,–
COC(C)(C)CC(C)=O,inactive,–
COc1cc(Cl)c(OC)cc1N,inactive,–
CCC(C)S (stereo not given),inactive,–
COc1ccc(OC)c(N=Nc2c(O)ccc3ccccc23)c1,inactive,–
c1ccc2[nH]cnc2c1,inactive,–
CN(c1nccc(=O)[nH]1)C1CCN(c2nc3ccccc3n2Cc2ccc(F)cc2)CC1,inactive,–
CC(C)C[C@H](NC(=O)OCC1c2ccccc2-c2ccccc21)C(=O)O,inactive,–
OCCCCC(O)CO (stereo not given),inactive,–
